# Data from PubChem BioAssay.
# Inconclusive results are not listed. Calls of active or inactive are those of the source.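 How the source made its calls, unless noted: active means viability increase at or above a cutoff of the median across tested compounds plus 3 SD (cut at about 8.5% in these data, passing the limit was not always enough); inconclusive means some gains above the cutoff, reason not given; inactive means the rest.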
# Key:
# [1] = reducers of endogenous Her2 protein level, primary screen, SKBR3 breast tumor cells, AlphaScreen, ATP viability (AID 461;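 active means Her2 level under about 52% in both replicate screens, with viability over 70% of control, limit read from the data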;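 on Her2 level: lower value means less Her2 protein in the cells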;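 on viability: percent of carrier control wells set as 100% viability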); conditions: 18-24 h, measured here: SKBR3 viability, ATP luminescence, at 10 µM
# [2] = biological target: Receptor tyrosine-protein kinase erbB-2 (Homo sapiens) (UniProt P04626); test: as above; conditions: 18-24 h, at 10 µM, stronger effect = lower value
# Sequence of Receptor tyrosine-protein kinase erbB-2 (Homo sapiens) (P04626 whole entry, looked up): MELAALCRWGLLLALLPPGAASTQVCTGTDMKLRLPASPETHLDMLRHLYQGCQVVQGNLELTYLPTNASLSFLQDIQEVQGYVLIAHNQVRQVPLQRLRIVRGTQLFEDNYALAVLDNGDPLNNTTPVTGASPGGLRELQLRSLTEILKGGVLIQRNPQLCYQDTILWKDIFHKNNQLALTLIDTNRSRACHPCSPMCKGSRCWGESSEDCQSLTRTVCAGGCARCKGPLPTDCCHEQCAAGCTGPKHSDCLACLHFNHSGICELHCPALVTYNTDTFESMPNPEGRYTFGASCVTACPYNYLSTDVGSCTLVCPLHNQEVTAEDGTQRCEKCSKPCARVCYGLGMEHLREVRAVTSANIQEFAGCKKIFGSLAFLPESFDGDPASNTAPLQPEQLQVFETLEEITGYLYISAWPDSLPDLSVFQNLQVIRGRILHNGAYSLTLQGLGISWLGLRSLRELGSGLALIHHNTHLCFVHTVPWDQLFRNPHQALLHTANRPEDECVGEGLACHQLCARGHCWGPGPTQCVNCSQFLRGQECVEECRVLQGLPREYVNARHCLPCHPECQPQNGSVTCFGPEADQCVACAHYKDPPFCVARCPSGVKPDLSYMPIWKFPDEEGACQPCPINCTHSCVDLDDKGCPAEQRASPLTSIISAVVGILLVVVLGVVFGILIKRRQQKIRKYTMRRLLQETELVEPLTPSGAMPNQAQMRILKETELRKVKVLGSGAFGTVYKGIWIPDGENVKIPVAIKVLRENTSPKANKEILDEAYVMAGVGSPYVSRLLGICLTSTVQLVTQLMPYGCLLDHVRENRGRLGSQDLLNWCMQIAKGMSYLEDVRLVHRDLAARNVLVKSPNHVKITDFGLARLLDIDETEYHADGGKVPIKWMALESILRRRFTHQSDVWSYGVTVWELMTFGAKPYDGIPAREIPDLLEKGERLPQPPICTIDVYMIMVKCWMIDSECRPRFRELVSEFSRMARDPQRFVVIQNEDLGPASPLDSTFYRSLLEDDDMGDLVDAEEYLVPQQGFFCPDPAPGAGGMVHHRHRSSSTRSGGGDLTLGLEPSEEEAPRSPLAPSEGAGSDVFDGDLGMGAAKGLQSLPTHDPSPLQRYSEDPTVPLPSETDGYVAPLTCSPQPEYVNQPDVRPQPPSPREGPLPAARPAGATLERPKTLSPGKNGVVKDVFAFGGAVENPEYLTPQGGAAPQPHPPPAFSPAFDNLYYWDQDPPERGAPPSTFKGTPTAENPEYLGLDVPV
# [3] = SK-BR-3 cell growth inhibitors, pilot screen, 24 h, human (AID 572;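 active means viability at or below 10% of carrier control in both of two separate runs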;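 further: compound exposure lasted between 18 and 24 h rather than exactly 24 h; 100% = carrier-treated control wells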); conditions: SK-BR-3 viability, CellTiter-Glo luminescence, at 10 µM, stronger effect = lower value
# [4] = HUVEC growth inhibition – cell-based, human, primary screen (AID 575;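 active means viability at or below 30% in both replicate assays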;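 further: 100% = median of untreated cell wells with 0.1% DMSO on each plate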); conditions: HUVEC proliferation, CellTiter-Glo luminescence, 72 h; at 10 µM; stronger effect = lower value
# [5] = growth inhibitors of H69AR lung tumor, primary screen, human, duplicate replicates (AID 580;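 active means viability at or under a set limit in both replicates, limit being median viability minus 3 SD, cut at about 48% in these data, passing the limit was not always enough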;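 further: 100% = mean luminescence of untreated wells and 0% = no signal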); conditions: H69AR lung tumor cells viability, ATP luminescence, 72 h; at 10 µM; stronger effect = lower value
# [6] = reversal of MRP1-mediated doxorubicin resistance, pilot screen, H69AR cells, doxorubicin co-treatment (AID 601;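 active means viability loss from added drug above about 55%, and viability with drug at most 40%, in both replicates, limit read from the data, passing the limit was not always enough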); conditions: CellTiter-Glo, 72 h, at 10 µM; for differential viability (reversal): stronger effect = higher value
# [7] = 384-well plate pilot, post-Golgi transport modulator project, inhibition of yeast transport mutant growth (AID 636; in the data active means inhibition above about 31%); conditions: absorbance 615 nm, about 18 h, stronger effect = higher value
# [8] = growth suppression of yeast trafficking mutant, preliminary HTS, modulators of trafficking downstream of Golgi apparatus project, 1536-format plate, OD 615 nm (AID 637; in the data active means inhibition above about 30%); conditions: yeast transport mutant growth, absorbance 615 nm, 18 h; stronger effect = higher value
# [9] = OD615 S. cerevisiae growth inhibition, permissive medium, pilot counter-assay, permissive growth control for S. cerevisiae lifespan shortening project (AID 705;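 active means growth inhibition above 25% in both replicates, a cutoff set 3 SD above the mean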); conditions: OD615, 24 h, at 10 µM, stronger effect = higher value
# [10] = Restrictive medium S. cerevisiae growth inhibition, OD615, pilot screen of yeast lifespan reduction project, restrictive growth control (AID 706;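 active means growth inhibition above a set limit, 3 SD over mean compound inhibition, in both replicates, cut at about 43% in these data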;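 further: modified DeaD lifespan yeast strain shifted to restrictive glucose medium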); conditions: OD615, 48 h, at 10 µM, stronger effect = higher value
# [11] = viability gain of MRP-1-high H69AR cells under doxorubicin, pilot screen, MRP-1 activator project, CellTiter-Glo, duplicate (AID 807); conditions: H69AR viability with doxorubicin, CellTiter-Glo luminescence; at 10 µM; stronger effect = higher value;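 further: compound pretreatment 18-22 h then 72 h combined with doxorubicin; 0% = doxorubicin alone and 100% = vehicle without doxorubicin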
# [12] = growth suppression of beta-catenin knockout HCT116, pilot screen, human colon tumor cells (AID 823;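 active means cell viability at or below a set limit in both duplicate runs, the limit being the all-compound median minus 4 SD, cut at about 23% in these data, passing the limit was not always enough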;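 further: 0% = wells killed by 20 µM Hyamine and 100% = untreated DMSO cell wells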); conditions: CellTiter-Glo, 60 h, at 10 µM, stronger effect = lower value
# [13] = growth suppression of PTEN-deleted HCT116, pilot screen, cell-based, HCT116 clonal line, CellTiter-Glo (AID 824;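 active means viability at or below 27.92% in each of two runs, the all-compound median minus 4 SD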;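 further: 0% = 20 µM Hyamine control and 100% = vehicle cell control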); conditions: 60 h, at 10 µM, stronger effect = lower value
# [14] = inhibitors of the yeast RAM network, pilot screen, dse1pr::URA3 reporter, 5-FOA selection (AID 869;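 active means inhibition over a set limit, the all-compound mean plus 3 SD, in both replicate runs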;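 further: 0% = DMSO wells with no growth and 100% = 10 µM 1-NA-PP1 with full growth; RAM network block rescues cells from 5-FOA so hits raise OD615 growth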); conditions: S. cerevisiae dse1pr::URA3 5-FOA growth, OD615, 2 d; at 10 µM; stronger effect = higher value; strain carries analog-sensitive mutant Cbk1 kinase
# [15] = RAM signaling pathway blockade in yeast – S. cerevisiae, Pdr1DBD-CYC8 efflux-inhibited sensitized strain, primary screen (AID 1298;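 active means RAM network inhibition above 8.4% in each of two replicates, 3 SD over the compound average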;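 further: 0% = DMSO untreated cells without growth and 100% = 10 µM 1-NA-PP1 full growth; higher means more yeast growth rescued from 5-FOA killing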); conditions: S. cerevisiae cbk1-as DSE1-URA3 strain, 5-FOA growth OD615, 2 d; at 50 µM; stronger effect = higher value
# [16] = H69AR cells + 2 uM doxorubicin, measured here: viability with 2 uM doxorubicin, stronger effect = lower value
# [17] = H69AR cells, compound alone cytotoxicity
SMILES,viability [1],Her2 level [2],viability [3],viability [4],viability [5],differential viability (reversal) ([6]; H69AR cells + 2 uM doxorubicin),"viability [6, 16]","viability [6, 17]",inhibition [7],inhibition [8],growth inhibition [9],growth inhibition [10],viability increase [11],viability [12],viability [13],inhibition [14],RAM network inhibition [15]
Cn1cc(Cl)c(C(=O)N(Cc2ccccc2)c2ccccn2)n1,98%,116% (inactive),98% (inactive),101% (inactive),92.2% (inactive),-1.01% (inactive),93.2%,92.2%,1.33% (inactive),2.33% (inactive),-8.19% (inactive),-1.84% (inactive),-0.96% (inactive),93.3% (inactive),94.7% (inactive),1.62% (inactive),7.22% (inactive)
CCOC(=O)Cc1nnc(NC(=O)c2ccccc2OCC)s1,100%,92.5% (inactive),100% (inactive),103% (inactive),98% (inactive),9.93% (inactive),88.1%,98%,0% (inactive),-4.26% (inactive),-9.41% (inactive),-14.8% (inactive),-0.28% (inactive),102% (inactive),102% (inactive),1.33% (inactive),3.5% (inactive)
CCCCOC(=O)Cn1c(=O)oc2ccc(C)cc21,102%,126% (inactive),102% (inactive),86% (inactive),93.4% (inactive),5.94% (inactive),87.4%,93.4%,-3.2% (inactive),2.67% (inactive),-17.9% (inactive),-25.1% (inactive),-0.28% (inactive),89.6% (inactive),98.1% (inactive),-0.58% (inactive),0.27% (inactive)
COc1cc(NC(=O)c2nccnc2C(=O)O)cc(OC)c1,98%,107% (inactive),98% (inactive),95.7% (inactive),109% (inactive),18.3% (inactive),90.6%,109%,-7.6% (inactive),-2.3% (inactive),-8.21% (inactive),-1.48% (inactive),-1.6% (inactive),96.1% (inactive),95% (inactive),2.17% (inactive),-0.31% (inactive)
CC1CCCCN1CCNC(=O)c1ccc2c(=O)n(CCc3ccccc3)c(=O)[nH]c2c1 (stereo unspecified),91%,72.5% (inactive),91% (inactive),53.6% (inactive),93.5% (inactive),12.7% (inactive),80.8%,93.5%,-5% (inactive),1.17% (inactive),-23.3% (inactive),-18.5% (inactive),-4.81% (inactive),76.9% (inactive),73.4% (inactive),1.27% (inactive),8.68% (inactive)
CC(C)CNc1oc(-c2ccc(F)cc2)nc1C#N,108%,110% (inactive),108% (inactive),103% (inactive),94.2% (inactive),1.69% (inactive),92.5%,94.2%,-7.47% (inactive),-4.1% (inactive),-15.3% (inactive),-11.5% (inactive),1.69% (inactive),101% (inactive),84.7% (inactive),0.19% (inactive),5.05% (inactive)
CCOCCCNC(=O)C(NC(=O)c1ccccn1)c1ccc(C)cc1 (stereo unspecified),94.5%,120% (inactive),94.5% (inactive),104% (inactive),106% (inactive),8.57% (inactive),97.3%,106%,-2.6% (inactive),1.9% (inactive),-4.42% (inactive),1.57% (inactive),-0.13% (inactive),108% (inactive),97.3% (inactive),0.07% (inactive),0.36% (inactive)
CC1CCCN(C(=O)CN2C(=O)c3ccccc3C2=O)C1 (stereo unspecified),93.5%,104% (inactive),93.5% (inactive),93.8% (inactive),84.8% (inactive),-6.78% (inactive),91.6%,84.8%,-3.59% (inactive),-6.33% (inactive),-15.4% (inactive),-9.79% (inactive),-0.25% (inactive),101% (inactive),98.7% (inactive),1.7% (inactive),0.38% (inactive)
O=C(CN1CCN(Cc2ccc(F)cc2Cl)C1=O)NCCCN1CCOCC1,99%,104% (inactive),99% (inactive),95.2% (inactive),102% (inactive),14% (inactive),87.8%,102%,-3.07% (inactive),-5.08% (inactive),-6.96% (inactive),8.75% (inactive),-0.41% (inactive),94.5% (inactive),97.3% (inactive),0.47% (inactive),1.91% (inactive)
c1ccc2c(c1)Cc1cc(CN3CCOCC3)ccc1-2,85%,100% (inactive),85% (inactive),99.7% (inactive),89.3% (inactive),-2.81% (inactive),92.1%,89.3%,2.34% (inactive),-1.15% (inactive),-14.7% (inactive),-4.66% (inactive),0.12% (inactive),92.3% (inactive),97.5% (inactive),1.01% (inactive),0.21% (inactive)
Cc1cccc(C2CC(c3ccccc3)Nc3nc(N)nn32)c1 (stereo unspecified),92%,94.5% (inactive),92% (inactive),92.7% (inactive),108% (inactive),8.54% (inactive),99.5%,108%,-4.13% (inactive),1.15% (inactive),1.73% (inactive),3.52% (inactive),-0.5% (inactive),99.8% (inactive),88.2% (inactive),-0.64% (inactive),0.21% (inactive)
CCOC(=O)Cn1c(CCC(=O)O)ccc1-c1ccc(F)cc1,99%,101% (inactive),99% (inactive),106% (inactive),84.3% (inactive),-8.34% (inactive),92.6%,84.3%,-5.6% (inactive),3.33% (inactive),-9.79% (inactive),-2.42% (inactive),-2.3% (inactive),102% (inactive),101% (inactive),0.72% (inactive),2.74% (inactive)
CC(C)c1ccc(C(O)c2cnc(C(C)C)n2C)cc1 (stereo unspecified),112%,92% (inactive),112% (inactive),116% (inactive),88.1% (inactive),6.51% (inactive),81.6%,88.1%,-4.13% (inactive),2.5% (inactive),-6.82% (inactive),-0.345% (inactive),0.64% (inactive),96.4% (inactive),91% (inactive),0.355% (inactive),1.77% (inactive)
CCC(C)C(NC(=O)C1CCC(C)CC1)C(=O)NCc1cccnc1 (stereo unspecified),99%,87.5% (inactive),99% (inactive),82.4% (inactive),102% (inactive),5.36% (inactive),96.3%,102%,-6.89% (inactive),3.17% (inactive),-12.5% (inactive),-2.67% (inactive),-0.91% (inactive),86.4% (inactive),87.7% (inactive),0.265% (inactive),4.7% (inactive)
COc1ccc(-c2[nH]c(-c3cccc(OC)c3)nc2SCC(=O)NCc2ccco2)cc1,95.5%,85.5% (inactive),95.5% (inactive),62.5% (inactive),71% (inactive),-2.42% (inactive),73.4%,71%,-2.67% (inactive),-0.33% (inactive),-9.19% (inactive),1.65% (inactive),-4.56% (inactive),93.3% (inactive),90.3% (inactive),1.09% (inactive),11.2% (inactive)
CC(C)(C)NC(=O)CC(CC(=O)O)c1ccccc1 (stereo unspecified),112%,117% (inactive),112% (inactive),110% (inactive),88.5% (inactive),-8.51% (inactive),97%,88.5%,-4.27% (inactive),7.67% (inactive),-11.7% (inactive),3.69% (inactive),-0.99% (inactive),106% (inactive),101% (inactive),2.61% (inactive),-1.67% (inactive)
CN(C)CCCN1C(=O)c2oc3ccc(Cl)cc3c(=O)c2C1c1cccnc1 (stereo unspecified),100%,90.5% (inactive),100% (inactive),96.7% (inactive),83% (inactive),3.07% (inactive),79.9%,83%,-2.93% (inactive),3.5% (inactive),-2.16% (inactive),4.2% (inactive),-1.8% (inactive),93.5% (inactive),92.7% (inactive),0.22% (inactive),-2.19% (inactive)
CCOC(=O)N1CCN(C(=O)c2ccc(CS(=O)(=O)c3ccc(OC)cc3)o2)CC1,88%,88% (inactive),88% (inactive),104% (inactive),89.2% (inactive),-9.97% (inactive),99.2%,89.2%,-4.67% (inactive),0% (inactive),-12.3% (inactive),-27.2% (inactive),-1.05% (inactive),104% (inactive),97.4% (inactive),-0.045% (inactive),4.85% (inactive)
